Molecules are shown by their SMILES. Screen size: about 1,600 compounds; about 1,300 (81%) were called active. No rule for the calls is given here. So high a share suggests a set chosen from earlier hits. Only a sample is shown. Results with a measured potency or affinity are listed apart.

The assay can be described thus: non-specific 3'UTR reporter inhibition in Clone20-Shn3RL – cell-based, Renilla luciferase, cherry-picked, counter-screen for Shn3 inhibitor project, dose response (AID 624133).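 Also: 0% = neutral control wells and -100% = positive control wells.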 The note with it: Clone20-Shn3RL cells, Renilla luciferase luminescence, 24 h; at 35 µM (top of the series) unless noted. In general terms: Counterscreens check selectivity or assay interference.
With `COC(=O)c1ccccc1NC(=S)N(Cc1ccc2c(c1)OCO2)Cc1cc2cc(OC)ccc2[nH]c1=O`, the activity change, negative = inhibition turned out to be 200%.
In the case of `O=C1S/C(=C\c2ccc(N3CCOCC3)o2)C(=O)N1Cc1c(F)cccc1Cl`, the activity change, negative = inhibition stood at 400%.
Next, `Cc1cc(C)n(-c2cc(-n3nc(C)cc3C)ncn2)n1`: 2.38%; `C[C@@H]1CN([C@H](C)CO)C(=O)c2cc(Br)cnc2O[C@H]1CN(C)C(=O)Cc1ccncc1`: 83.3%.
Next, `CN1OC[C@@H]2CN[C@H](c3ccc(-c4cc5ccccc5o4)cc3)C[C@@H]21`: -25%.
The same measure for `CN(CC(=O)Nc1cc(S(=O)(=O)N2CCCC2)ccc1Cl)Cc1ccc2c(c1)OCO2`: 87.5%; for `CC(C)(C)OC(=O)NCc1ccc(CNC(=O)c2nc[nH]c2C(=O)NCc2ccc(CNC(=O)OC(C)(C)C)cc2)cc1`: 208%; for `Cc1ccc(-n2cc(CNCCCn3ccnc3C)c(-c3ccc(F)cc3)n2)cc1`: -91.7%.
Regarding `COC(=O)c1cn(NC(=O)c2cc([N+](=O)[O-])ccc2F)c(=O)c2ccccc12`, the activity change, negative = inhibition was determined as 354%.
Take `CC(C)c1ccc(Oc2cccc3c2S(=O)(=O)N(C2CCCC2)CC(COCc2ccccc2)O3)cc1` (stereo not drawn): the activity change, negative = inhibition stood at 273%.
The same measure for `Cn1cccc1Cc1nnc(SCC(=O)NCCc2ccccc2)n1-c1ccc(F)cc1`: 275%.
The same measure for `CCN(CC)S(=O)(=O)c1ccc(N(C)Cc2cccc(OC)c2OC)nc1`: -40%; for `CCOC(=O)c1ccc(NC(=O)c2nc[nH]c2C(=O)NCCNC(=O)c2[nH]cnc2C(=O)Nc2ccc(C(=O)OCC)cc2)cc1`: 47.9%.
The same measure for `COc1ccccc1N1CCN(c2ncc(C(=O)N3CCN(c4cccc(Cl)c4)CC3)c3ccccc23)CC1`: 66.7%; for `Cc1cccc2c(C(=O)N3CCN(c4ccccn4)CC3)cc(-c3cccc(Br)c3)nc12`: -100%; for `CCOc1cc(C)c(S(=O)(=O)Nc2ccc3cn[nH]c3c2)cc1C`: 0%.
On to `Cc1ccc(NC(=O)C2CCCN(S(=O)(=O)c3c(C)noc3C)C2)cc1` (stereo not drawn), for which the activity change, negative = inhibition was -19.4%.
Next, `COc1ccc(C(=O)NCCN(C)C)c2nc3ccccc3cc12`: 66.5%.
Next, `COc1ccccc1/C=C1\CCCC2=C1Nc1nnnn1C2c1ccccc1OC` (stereo not drawn): -110%.
In the case of `CCn1c(C)cc(C(=O)COC(=O)c2ccccc2[N+](=O)[O-])c1C`, the activity change, negative = inhibition is -13.6%.
Next, `COc1ccc(-c2nsc3c(N4CCCCC4C)ncnc23)cc1` (stereo not drawn): -16.7%.
As to `O=C(CN1C(=O)C2CCCCC2C1=O)NC1CCCc2ccccc21` (stereo not drawn), the activity change, negative = inhibition was -10%.
With `C[C@@H]1CN([C@@H](C)CO)C(=O)c2cc(NC(=O)Nc3ccc(F)cc3)ccc2O[C@@H]1CN(C)Cc1ccc(Oc2ccccc2)cc1`, the activity change, negative = inhibition is -20.8%.
On to `C[C@@H]1CCCCO[C@H](CN(C)Cc2ccccc2)[C@@H](C)CN([C@H](C)CO)C(=O)c2cc(NC(=O)c3ccccc3)ccc2O1`, for which the activity change, negative = inhibition was 33.3%.
On to `CN(Cc1ccccc1)C(=O)c1cccc(NC(=O)Cc2ccc([N+](=O)[O-])cc2)c1`, for which the activity change, negative = inhibition was determined as 230%.
For `COc1ccc2c(CC(=O)OCC(=O)N(C)c3c(N)n(Cc4ccccc4)c(=O)[nH]c3=O)coc2c1`, the activity change, negative = inhibition was -12.5%.
For the compound `CC(Oc1ccc(F)cc1)C(=O)N(CCC1=CCCCC1)c1c(N)n(Cc2ccccc2)c(=O)[nH]c1=O` (stereo not drawn), the activity change, negative = inhibition is -25%.
The same measure for `COc1ccc(CN2CCC(C(=O)Nc3ccc(Oc4cccnc4)cc3)CC2)c(C)c1C`: -75%; for `CC(C)(C)C(=O)Nc1cc(S(=O)(=O)N2CCCCC2)ccc1N1CCCCC1`: 50%; for `COc1cccc(-c2nc(NC3CCCC3)c3ccccc3n2)c1O`: -22.7%.
Next, `COc1ccc(-n2ncc3c(N4CCCCC4)ncnc32)cc1`: -75%; `CCn1cc(CNCc2cn(-c3ccccc3C)nc2-c2ccc(OC)c(F)c2)cn1`: 150%; `Cc1ccc(C(=O)Nc2cnc3ccccc3c2)cc1`: 90%.
Turning to `CC(=O)c1cccc(NS(=O)(=O)c2ccc(-c3cnc(C4CC4)o3)cc2)c1`, the activity change, negative = inhibition was determined as 8.33%.
For `Cc1cccc(NS(=O)(=O)c2ccc(C3CCCCC3)cc2)c1`, the activity change, negative = inhibition amounted to 0%.
As for `CCOC(=O)c1[nH]c(C)c(/C(O)=C2\C(=O)C(=O)N(CCCN3CCOCC3)C2c2cccs2)c1C` (stereo not drawn), the activity change, negative = inhibition was 70%.
Next, `O=C(CSc1nnc(Nc2ccccc2)s1)NC1CCS(=O)(=O)C1` (stereo not drawn): 20.8%; `CCOC(=O)c1cn(CC(=O)Nc2cccc(Cl)c2C)nn1`: 16.7%.
The same measure for `CCOC(=O)Cn1c(S(=O)(=O)Cc2ccccc2Cl)nc(-c2ccccc2)c1-c1ccccc1`: 110%; for `CC1(C)CC(=O)c2c(nc(SCC(=O)Nc3nsc(-c4ccccc4)n3)c(C#N)c2-c2ccccc2)C1`: 16.7%.
The same measure for `Cc1cccc(C(=O)Nc2ccc(C(=O)/C=C/c3ccncc3)cc2)c1`: -100%.
Regarding `CCCCN1CC(COCc2ccccc2)Oc2cccc(Oc3ccc(C(C)C)cc3)c2S1(=O)=O` (stereo not drawn), the activity change, negative = inhibition stood at 37.5%.
Next, `OCCNc1nc(Nc2ccc(Cl)cc2)nc(N2CCCC2)n1`: -11.7%; `OCCCNc1nccc(-c2cc(Nc3cccc(Cl)c3)ncn2)n1`: -50%.
The same measure for `Cc1cc(O)c(C(C)C)cc1C1(c2cc(C(C)C)c(O)cc2C)OC(=O)c2ccccc21`: 0%; for `Cc1ccccc1C(=O)N1CCN(c2ccc(NC(=O)c3ccc4c(c3)OCCO4)cc2)CC1`: -103%.
`O=C(NCCc1ccccc1)c1ccc2c(c1)OCCCO2`: the activity change, negative = inhibition was determined as 22.2%.
In the case of `Cc1onc(-c2c(Cl)cccc2Cl)c1C(=O)N[C@@H]1C(=O)N2[C@@H]1SC(C)(C)[C@@H]2C(=O)O`, the activity change, negative = inhibition worked out at 25%.

The record behind these values is PubChem BioAssay AID624133 (Broad Institute, 2012).
